Measured values as given in PubChem BioAssay (NCATS).
Inconclusive results are not listed. A call without a number means that no potency is given here. A number with no mark means an inactive call. The source made the active and inactive calls. The call rests on the fitted dose curve; in most records, active means well fitted curve in the direction sought with a large enough effect; inconclusive means small, poorly fitted or top-dose-only effect, or another doubt; inactive means no such curve, though single readings can be large; an effect the other way counts as inactive or inconclusive.

What was measured:
[1] = Quantitative High-Throughput drug screen in 47 multiple myeloma cell lines against the NCATS MIPE library collection: MOLP8_DSMZ cell viability assay (AID 1918977); further: nearly all actives have a fitted effect of over 45% in size; further: potency means the concentration at half of the fitted maximal effect
In short: (§1)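 MIPE 4.0 approved/investigational drugs; 500 cells/well; 48 h 37 °C humidified 5% CO2; CTG luminescence readout; DMSO = 100%, media = 0% viability.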

[2] = Quantitative High-Throughput drug screen in 47 multiple myeloma cell lines against the NCATS MIPE library collection: NCIH929_DSMZ cell viability assay (AID 1918978); further: nearly all actives have a fitted effect of over 35% in size; further: potency means the concentration at half of the fitted maximal effect
In short: as §1

[3] = Quantitative High-Throughput drug screen in 47 multiple myeloma cell lines against the NCATS MIPE library collection: OCIMY1_PLB cell viability assay (AID 1918979); further: nearly all actives have a fitted effect of over 35% in size; further: potency means the concentration at half of the fitted maximal effect; on viability: series mostly up to about 46 µM
In short: as §1

[4] = Quantitative High-Throughput drug screen in 47 multiple myeloma cell lines against the NCATS MIPE library collection: MM1R_ATCC cell viability assay (AID 1918981); further: nearly all actives have a fitted effect of over 35% in size; further: potency means the concentration at half of the fitted maximal effect
In short: as §1

[5] = Quantitative High-Throughput drug screen in 47 multiple myeloma cell lines against the NCATS MIPE library collection: LP1_DSMZ cell viability assay (AID 1918982); further: nearly all actives have a fitted effect of over 35% in size; further: potency means the concentration at half of the fitted maximal effect
In short: as §1

[6] = Quantitative High-Throughput drug screen in 47 multiple myeloma cell lines against the NCATS MIPE library collection: KMS28PE_JCRB cell viability assay (AID 1918983); further: nearly all actives have a fitted effect of over 35% in size; further: potency means the concentration at half of the fitted maximal effect
In short: as §1

[7] = Quantitative High-Throughput drug screen in 47 multiple myeloma cell lines against the NCATS MIPE library collection: L363_DSMZ cell viability assay (AID 1918984); further: nearly all actives have a fitted effect of over 40% in size
In short: as §1

[8] = Quantitative High-Throughput drug screen in 47 multiple myeloma cell lines against the NCATS MIPE library collection: KMS34_JCRB cell viability assay (AID 1918985); further: nearly all actives have a fitted effect of over 40% in size; further: potency means the concentration at half of the fitted maximal effect
In short: as §1

[9] = Quantitative High-Throughput drug screen in 47 multiple myeloma cell lines against the NCATS MIPE library collection: OCIMY7_PLB cell viability assay (AID 1918987); further: nearly all actives have a fitted effect of over 65% in size; further: potency means the concentration at half of the fitted maximal effect
In short: as §1

[10] = Quantitative High-Throughput drug screen in 47 multiple myeloma cell lines against the NCATS MIPE library collection: OPM1_PLB cell viability assay (AID 1918989); further: nearly all actives have a fitted effect of over 40% in size; further: potency means the concentration at half of the fitted maximal effect
In short: as §1

[11] = Quantitative High-Throughput drug screen in 47 multiple myeloma cell lines against the NCATS MIPE library collection: XG6_PLB cell viability assay (AID 1919865); further: nearly all actives have a fitted effect of over 40% in size; further: potency means the concentration at half of the fitted maximal effect
In short: as §1

[12] = Quantitative High-Throughput drug screen in 47 multiple myeloma cell lines against the NCATS MIPE library collection: XG1_PLB cell viability assay (AID 1919866); further: nearly all actives have a fitted effect of over 35% in size; further: potency means the concentration at half of the fitted maximal effect
In short: as §1

[13] = Quantitative High-Throughput drug screen in 47 multiple myeloma cell lines against the NCATS MIPE library collection: UTMC2_PLB cell viability assay (AID 1919868); further: nearly all actives have a fitted effect of over 55% in size; further: potency means the concentration at half of the fitted maximal effect
In short: as §1

[14] = Quantitative High-Throughput drug screen in 47 multiple myeloma cell lines against the NCATS MIPE library collection: MMM1_PLB cell viability assay (AID 1918976); further: nearly all actives have a fitted effect of over 35% in size; further: potency means the concentration at half of the fitted maximal effect
In short: as §1

[15] = Quantitative High-Throughput drug screen in 47 multiple myeloma cell lines against the NCATS MIPE library collection: U266_ATCC cell viability assay (AID 1919864); further: nearly all actives have a fitted effect of over 35% in size; further: potency means the concentration at half of the fitted maximal effect
In short: as §1

[16] = Quantitative High-Throughput drug screen in 47 multiple myeloma cell lines against the NCATS MIPE library collection: SKMM1_PLB cell viability assay (AID 1919863); details: SKMM1 myeloma viability, CellTiter-Glo ATP, 48 h; viability: stronger effect = lower value; further: nearly all actives have a fitted effect of over 35% in size; further: potency means the concentration at half of the fitted maximal effect; on viability: series mostly up to about 46 µM
In short: as §1

[17] = Quantitative High-Throughput drug screen in 47 multiple myeloma cell lines against the NCATS MIPE library collection: VP6_DJ cell viability assay (AID 1919867); further: nearly all actives have a fitted effect of over 40% in size; further: potency means the concentration at half of the fitted maximal effect
In short: as §1

[18] = Quantitative High-Throughput drug screen in 47 multiple myeloma cell lines against the NCATS MIPE library collection: MM1S_ATCC cell viability assay (AID 1918980); further: potency means the concentration at half of the fitted maximal effect; nearly all actives have a fitted effect of over 45% in size
In short: as §1

[19] = Quantitative High-Throughput drug screen in 47 multiple myeloma cell lines against the NCATS MIPE library collection: OCIMY5_PLB cell viability assay (AID 1918988); further: potency means the concentration at half of the fitted maximal effect; nearly all actives have a fitted effect of over 65% in size
In short: as §1

Structure (SMILES): CC(C)Cc1ccc(C(C)C(=O)O)cc1 (stereo not given)
- Potency [1]: inactive
- Potency [2]: inactive
- Potency [3]: inactive
- Potency [4]: inactive
- Potency [5]: inactive
- Potency [6]: inactive
- Potency [7]: inactive
- Potency [8]: inactive
- Potency [9]: inactive
- Potency [10]: inactive
- Potency [11]: 6.45 µM (active)
- Potency [12]: inactive
- Potency [13]: inactive

Structure (SMILES): Nc1c2c(nc3ccccc13)CCCC2
- Potency [2]: inactive
- Potency [3]: inactive
- Potency [5]: inactive
- Potency [6]: 14.8 µM (active)
- Potency [9]: inactive
- Potency [10]: inactive
- Potency [11]: inactive
- Potency [12]: inactive

Structure (SMILES): C[C@](N)(Cc1ccc(O)c(O)c1)C(=O)O
- Potency [14]: 5.26 µM (active)
- Potency [1]: 13.2 µM (active)
- Potency [3]: 16.6 µM (active)
- Potency [4]: 20.9 µM (active)
- Potency [7]: inactive
- Potency [15]: 18.7 µM (active)
- Potency [12]: inactive
- Potency [13]: inactive

Structure (SMILES): Cc1cn([C@H]2C[C@H](N=[N+]=[N-])[C@@H](CO)O2)c(=O)[nH]c1=O
- Potency [1]: inactive
- Potency [2]: 23.5 µM (active)
- Potency [4]: inactive
- Potency [8]: inactive
- Potency [9]: 16.6 µM (active)
- Potency [10]: 29.6 µM (active)
- viability [16]: 139%
- Potency [15]: 16.6 µM (active)
- Potency [12]: 16.6 µM (active)

Structure (SMILES): CCCNCC(O)COc1ccccc1C(=O)CCc1ccccc1 (stereo not given)
- Potency [1]: inactive
- Potency [2]: inactive
- Potency [4]: inactive
- Potency [6]: inactive
- Potency [8]: inactive
- Potency [11]: inactive

Structure (SMILES): Clc1ccc2nsnc2c1NC1=NCCN1
- Potency [1]: inactive
- Potency [2]: inactive
- Potency [3]: inactive
- Potency [4]: inactive
- Potency [5]: inactive
- Potency [6]: inactive
- Potency [9]: inactive
- Potency [10]: inactive
- Potency [11]: inactive
- Potency [12]: inactive
- Potency [17]: inactive
- Potency [13]: inactive

Structure (SMILES): O=C1Cc2cc(CCN3CCN(c4nsc5ccccc45)CC3)c(Cl)cc2N1
- Potency [14]: 23.5 µM (active)
- Potency [2]: 23.5 µM (active)
- Potency [3]: 20.9 µM (active)
- Potency [4]: 20.9 µM (active)
- Potency [8]: 20.9 µM (active)
- Potency [11]: 23.5 µM (active)
- Potency [12]: 23.5 µM (active)
- Potency [17]: 16.6 µM (active)
- Potency [13]: 20.9 µM (active)

Structure (SMILES): Clc1ccccc1C(c1ccccc1)(c1ccccc1)n1ccnc1
- Potency [14]: 23.5 µM (active)
- Potency [3]: inactive
- Potency [9]: 18.7 µM (active)
- Potency [11]: 5.9 µM (active)
- Potency [17]: 14.8 µM (active)

Structure (SMILES): COc1cc2c(c(OC)c1OC)-c1ccc(OC)c(=O)cc1[C@@H](NC(C)=O)CC2
- Potency [2]: inactive
- Potency [5]: inactive
- Potency [10]: inactive
- Potency [11]: inactive
- Potency [12]: inactive
- Potency [17]: inactive
- Potency [13]: inactive

Structure (SMILES): O=c1c(-c2ccc(O)cc2)coc2cc(O)cc(O)c12
- Potency [3]: inactive
- Potency [10]: inactive
- Potency [17]: 5.9 µM (active)

Structure (SMILES): O=c1c(O)c(-c2ccc(O)c(O)c2)oc2cc(O)cc(O)c12
- Potency [1]: inactive
- Potency [2]: 7.43 µM (active)
- Potency [6]: inactive
- Potency [9]: 11.8 µM (active)
- Potency [10]: 20.9 µM (active)
- Potency [11]: 16.6 µM (active)
- Potency [12]: 18.7 µM (active)
- Potency [17]: 16.6 µM (active)

Structure (SMILES): COc1ccc2c(c1)c(CC(=O)O)c(C)n2C(=O)c1ccc(Cl)cc1
- Potency [1]: inactive
- Potency [2]: 18.7 µM (active)
- Potency [3]: inactive
- Potency [4]: inactive
- Potency [5]: inactive
- Potency [8]: inactive
- Potency [9]: 13.2 µM (active)
- Potency [10]: inactive
- viability [16]: 128%
- Potency [11]: 18.7 µM (active)
- Potency [12]: 5.26 µM (active)
- Potency [17]: 20.9 µM (active)

Structure (SMILES): Cn1ccc2cc3c(cc21)CCN3C(=O)Nc1cccnc1
- Potency [4]: inactive
- Potency [9]: 20.9 µM (active)
- Potency [11]: 11.8 µM (active)
- Potency [17]: 14.8 µM (active)

Structure (SMILES): NC(=O)OCC(COC(N)=O)c1ccccc1
- Potency [2]: inactive
- Potency [3]: inactive
- Potency [4]: inactive
- Potency [5]: inactive
- Potency [6]: inactive
- Potency [8]: inactive
- Potency [15]: 10.5 µM (active)
- Potency [11]: inactive
- Potency [12]: inactive

Structure (SMILES): CC(COc1ccccc1)N(CCCl)Cc1ccccc1 (stereo not given)
- Potency [2]: inactive
- Potency [5]: inactive
- Potency [8]: inactive
- viability [16]: 112%
- Potency [15]: inactive

Structure (SMILES): NC12CC3CC(CC(C3)C1)C2
- Potency [14]: inactive
- Potency [2]: 16.6 µM (active)
- Potency [6]: inactive
- Potency [9]: inactive
- viability [16]: 134%
- Potency [15]: 26.4 µM (active)
- Potency [11]: 2.96 µM (active)
- Potency [17]: 3.32 µM (active)
- Potency [13]: 8.33 µM (active)

Structure (SMILES): OCCN(CCO)c1nc(N2CCCCC2)c2nc(N(CCO)CCO)nc(N3CCCCC3)c2n1
- Potency [14]: 23.5 µM (active)
- Potency [1]: 16.6 µM (active)
- Potency [18]: 20.9 µM (active)
- Potency [6]: 20.9 µM (active)
- Potency [15]: 23.5 µM (active)
- Potency [11]: 18.7 µM (active)
- Potency [12]: 23.5 µM (active)
- Potency [17]: 23.5 µM (active)
- Potency [13]: 20.9 µM (active)

Structure (SMILES): CC(CCc1ccc(O)cc1)NCCc1ccc(O)c(O)c1 (stereo not given)
- Potency [14]: 10.5 µM (active)
- Potency [3]: 18.7 µM (active)
- Potency [4]: 18.7 µM (active)
- Potency [5]: 20.9 µM (active)
- Potency [8]: 9.35 µM (active)
- Potency [9]: 16.6 µM (active)
- Potency [19]: 20.9 µM (active)
- Potency [10]: 26.4 µM (active)
- Potency [16]: 18.7 µM (active)
- Potency [12]: 23.5 µM (active)
- Potency [17]: 16.6 µM (active)

Structure (SMILES): Cc1ccc(-c2cc(C(F)(F)F)nn2-c2ccc(S(N)(=O)=O)cc2)cc1
- Potency [3]: inactive
- Potency [4]: 8.33 µM (active)
- Potency [8]: 1.32 µM (active)
- Potency [9]: 20.9 µM (active)

Structure (SMILES): CC(C)NCC(O)c1ccc(O)c(O)c1 (stereo not given)
- Potency [14]: 7.43 µM (active)
- Potency [1]: 23.5 µM (active)
- Potency [4]: 4.18 µM (active)
- Potency [10]: 4.18 µM (active)
- Potency [16]: 16.6 µM (active)
- Potency [11]: 0.743 µM (active)
- Potency [12]: 1.87 µM (active)
- Potency [17]: 0.0332 µM (active)

Structure (SMILES): CCOC(=O)Nc1ccc(NCc2ccc(F)cc2)nc1N
- Potency [1]: inactive
- Potency [3]: inactive
- Potency [5]: inactive
- Potency [6]: inactive
- Potency [10]: inactive
- viability [16]: 134%
- Potency [11]: 14.8 µM (active)
- Potency [12]: inactive
- Potency [13]: inactive

Structure (SMILES): CC12CC3CC(C)(C1)CC(N)(C3)C2
- Potency [3]: inactive
- Potency [5]: inactive
- Potency [6]: inactive
- Potency [9]: 23.5 µM (active)
- viability [16]: 125%
- Potency [11]: 20.9 µM (active)
- Potency [12]: 23.5 µM (active)
- Potency [17]: 18.7 µM (active)

Structure (SMILES): COc1cc2nc(N(C)CCCNC(=O)C3CCCO3)nc(N)c2cc1OC (stereo not given)
- Potency [2]: inactive
- Potency [11]: inactive
- Potency [12]: inactive
- Potency [17]: inactive
